Hsp70 act: transcriptional activators of Hsp70; 0.04% of 200,000 active; activation, % at 10 µM; HeLa Hsp70 promoter luciferase reporter, luminescence; scaled: vehicle 0, proteasome-inhibitor control 100%;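 active means activation above the mean across all tested compounds plus 3 SD, cutoff set per campaign, cut at about 5.5% in these data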;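 further: 100% = MG132 at 30 µM as the positive control and 0% = DMSO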
HMGR II inh: E. faecalis class II HMG-CoA reductase inhibition | purified E. faecalis HMGR, NADPH absorbance 340 nm kinetic | inhibition, % at 10 µM | 0.41% of 190,000 active | AID 1066;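 active means inhibition above a set limit, the median over all tested compounds plus 3 SD, cut at about 9.5% in these data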;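 further: enzyme runs in reverse so mevalonate oxidation gives rising NADPH absorbance; 0% = complete reaction with DMSO and 100% = background rate lacking mevalonate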
Arbovirus anti: arbovirus infection inhibition | 0.37% of 200,000 active | AID 1251 | inhibition, % at 10 µM | arbovirus infection cell-based antiviral screen; in the data active means inhibition above about 30%
PKD1 inh: PKD1 (human) kinase inhibition. Q15139. PKD1 kinase fluorescence polarization assay. inhibition, % (test concentration not listed). 0.056% of 200,000 active. AID 797; in the data active means inhibition above about 50%
Target sequence (Q15139 whole entry, looked up): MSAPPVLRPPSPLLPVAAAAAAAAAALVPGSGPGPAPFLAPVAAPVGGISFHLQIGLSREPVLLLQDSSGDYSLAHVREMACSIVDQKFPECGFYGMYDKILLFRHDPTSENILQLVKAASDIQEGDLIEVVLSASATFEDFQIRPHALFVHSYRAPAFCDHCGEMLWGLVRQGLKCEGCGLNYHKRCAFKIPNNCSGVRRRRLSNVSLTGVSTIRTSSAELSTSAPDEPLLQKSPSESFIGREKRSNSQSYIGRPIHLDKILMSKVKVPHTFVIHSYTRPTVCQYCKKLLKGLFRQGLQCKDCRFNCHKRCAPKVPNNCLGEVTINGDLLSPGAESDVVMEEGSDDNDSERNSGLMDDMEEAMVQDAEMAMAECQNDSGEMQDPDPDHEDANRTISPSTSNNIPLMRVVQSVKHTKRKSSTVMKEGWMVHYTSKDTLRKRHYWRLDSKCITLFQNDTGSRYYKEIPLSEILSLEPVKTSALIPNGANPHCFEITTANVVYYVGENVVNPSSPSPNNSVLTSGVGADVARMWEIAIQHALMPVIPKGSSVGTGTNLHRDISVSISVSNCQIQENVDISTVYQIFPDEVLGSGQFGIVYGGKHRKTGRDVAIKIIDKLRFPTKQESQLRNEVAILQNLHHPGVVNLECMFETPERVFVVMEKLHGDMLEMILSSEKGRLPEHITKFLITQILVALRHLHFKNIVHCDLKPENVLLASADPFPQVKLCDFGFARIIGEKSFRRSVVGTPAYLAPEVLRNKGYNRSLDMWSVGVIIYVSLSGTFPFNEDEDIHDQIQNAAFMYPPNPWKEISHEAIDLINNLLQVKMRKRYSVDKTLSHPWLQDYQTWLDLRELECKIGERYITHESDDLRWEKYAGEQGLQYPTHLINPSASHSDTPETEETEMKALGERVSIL
Wee1 degr inh: inhibitors of human Wee1 degradation; AID 1321; 1.2% of 220,000 active; HeLa Luc-Wee1K328M stability, luciferase luminescence; 100% = proteasome inhibitor MG132 effect; reporter increase, % at 5 µM; P30291;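 active means activation above the mean of all tested compounds plus 3 SD, set per screening run, cut at about 8.8% in these data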;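 further: cells exposed to compound for 20 h before luminescence read; 0% = DMSO alone and 100% = MG132 at 30 µM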
Numbers without * were called inactive; . = not tested or not shown. A selection: hits, their analogues and other compounds. The true share with any hit is near 2%.

SMILES | Hsp70 act | HMGR II inh | Arbovirus anti | PKD1 inh | Wee1 degr inh
CC(=O)OC1CCC(OC(C)=O)c2c1n([O-])c(C)c(C)[n+]2=O (configuration not stated) | 0 | 0 | 10 | -12 | 11*
Cc1nn(C)c(C)c1CS(=O)(=O)c1ccccc1 | 0 | 0 | 0 | -6 | -1
COc1ccc(C(=O)N2CCC(C(=O)Nc3ccccc3C)CC2)cc1OC | 0 | 10* | 5 | -7 | -1
CCOc1ccc(/C=N/n2cc(-c3ccccc3)[nH]c2=S)cc1 | 0 | 11* | -7 | -1 | 0
C[C@@H]1C=C(C(=O)O)O[C@H](OCc2ccc(CO)cc2)C1 | 0 | 4 | 2 | 1 | -2
O=C(N/N=C\c1cc(Br)ccc1O)c1ccc(S(=O)(=O)N2CCCCC2)cc1 | -1 | 1 | -26 | -13 | 9.1*
CC1(C)NC(=O)N(CCOc2ccc([N+](=O)[O-])cc2)C1=O | 0 | -5 | 5 | 2 | 9.6*
[O-][n+]1ccccc1SC/C=C/c1ccccc1 | 0 | -3 | 17 | -8 | 10*
Cc1ccccc1CSc1nnc(NC(=O)C2COc3ccccc3O2)s1 (configuration not stated) | 0 | -1 | 48* | -7 | -2
O=C(CN1CCN(Cc2ccccc2)CC1)N/N=C/c1cccnc1 | . | . | . | . | -1
CCCCc1nn2c(N)c(/C=C3\C=Nc4ccccc43)c(=O)nc2s1 | 0 | 1 | 33* | -5 | -2
C[C@@H]1CN(Cc2cn(C)nc2-c2cccc(Cl)c2)C[C@H](C)O1 | 0 | 4 | 0 | 4 | 3
C/C(=N\NS(=O)(=O)c1ccccc1)c1cccc(NC(=O)c2cccc(Cl)c2)c1 | 0 | -9 | 47* | 10 | -1
CC(=NCc1cccc(Cl)c1)c1nc(-c2ccco2)oc1O | 0 | 2 | -40 | -19 | 9.4*
c1ccc(-c2nc(-c3nccc4ccccc34)oc2-c2ccccc2)cc1 | . | . | . | . | 6
Cc1ccc(-c2nc(NCC3CCCO3)sc2C)cc1 (configuration not stated) | 0 | 12* | 12 | -5 | 0
O=C(O)CSc1cccc[n+]1[O-] | 0 | -3 | 2 | -1 | -3
O=C1CN(C(=O)/C=C/c2ccc(Cl)cc2)c2ccccc2N1 | 0 | -3 | 31* | 0 | 0
COc1ccc(CN2C(=O)[C@@H]3C(c4ccccc4Cl)=NO[C@@H]3C2=O)cc1 | 0 | 11* | 8 | 5 | -2
COc1cc(NC(=O)c2cc3nc(-c4ccccc4)cc(-c4ccccc4)n3n2)cc(OC)c1OC | 0 | 17* | -3 | 13 | 1
CCn1c(CNC(=O)Cc2ccc(OC)cc2)nnc1SCC(=O)Nc1nccs1 | 0 | -1 | -5 | -1 | 11*
CC[n+]1c(C)n(-c2ccccc2)c2ccc(C(=O)OC)cc21 | 0 | 16* | 6 | -3 | 0
COc1ccc(NC(=O)Nc2sc(=S)n(C)c2C)cc1 | 0 | -6 | 3 | 3 | 12*
CCOC(=O)COc1cc(-n2c(=S)[nH]c3ccccc3c2=O)c(Cl)cc1Cl | 0 | -8 | 7 | -2 | 0
CN1CCN(c2ccc(C(=O)c3ccc(F)cc3)cc2)CC1 | 0 | 0 | 1 | 11 | 9.0*
SMILES | Hsp70 act | HMGR II inh | Arbovirus anti | PKD1 inh | Wee1 degr inh
COc1ccccc1NC(=O)c1cc(S(=O)(=O)NCc2ccccc2)ccc1F | 0 | -3 | -12 | 2 | 9.2*
CCc1ccc(C2NC(=S)NC3=C2C(=O)N(c2ccccc2OC)C(c2ccc(CC)cc2)N3)cc1 (configuration not stated) | 0 | -5 | -31 | -2 | 0
CCOc1c(Br)cc(C(N)=O)cc1OCc1ccccc1 | 0 | 2 | 1 | -14 | 1
CC(O)C(=O)NCCOCCOCCNC(=O)C(C)O (configuration not stated) | 0 | -1 | 2 | -6 | 9.5*
Cn1c(Cn2c3ccccc3c3ccccc32)n[nH]c1=S | . | . | . | . | 9.4*
N#Cc1cccc(NCC(=O)Nc2ccc3c(c2)OCCO3)c1 | 0 | -2 | 9 | -7 | 9
CCN(CC)S(=O)(=O)c1cc(NC(=O)C(C)Nc2ccccc2N2CCOCC2)ccc1C (configuration not stated) | 0 | 1 | -8 | 0 | 9.8*
N#Cc1cnc(N)c(Br)c1 | 0 | -3 | 11 | -2 | 11*
CCCS(=O)c1nc(C)cc(C)c1S(C)(=O)=O (configuration not stated) | 0 | -4 | 1 | -7 | 1
Cc1cccn2c(CNCCSc3nccn3C)c(C(=O)N3CCCCC3)nc12 | . | . | . | . | 8.9*
COc1ccc(NC(=S)N2CCC(c3nc4ccccc4o3)CC2)c(OC)c1 | 0 | -2 | 9 | 1 | -1
S=C(c1ccc(-c2ccc(Br)cc2)o1)N1CCCCC1 | 0 | 2 | 20 | -6 | 3
Cc1ccc(C(=O)Nc2ccc3c(c2)OCO3)o1 | 1 | -4 | -19 | -8 | 0
Oc1cc(-n2cccn2)c(O)cc1-n1cccn1 | . | . | . | . | -4
O=C(Nc1nnc(SCc2ccccc2Cl)s1)C1COc2ccccc2O1 (configuration not stated) | 0 | . | 41* | 0 | 0
Nc1nnn(CC(=O)N/N=C/c2cn[nH]c2-c2ccccc2)n1 | . | . | . | . | 0
O=c1c(-c2ccccc2)c[nH]n1-c1cccc([N+](=O)[O-])c1 | 0 | 0 | 35* | -5 | 4
COc1ccc(C2=Nn3c(nnc3-c3ccncc3)SC2)cc1OC | 0 | 2 | 49* | -5 | 6
CN(C)/C=N/c1nc2nccc(-c3ccccc3)n2n1 | 0 | -3 | 1 | -12 | 1
CCC(=O)Nc1ccc(/C(C)=N\NS(=O)(=O)c2ccc(C)cc2)cc1 | 0 | -3 | 11 | 0 | -2
CC(=O)Nc1ccc(C(=O)Nc2nc(-c3ccccn3)cs2)cc1 | 0 | -1 | 34* | 1 | 3
CC(=O)C1=C(O)C(=O)N(c2ccc(Br)cn2)C1c1ccccc1F (configuration not stated) | 0 | -2 | -1 | -4 | -1
COc1ccc2c(c1)C1CC(C)(NC(=O)C1S(=O)(=O)c1ccc(F)cc1)O2 (configuration not stated) | 0 | -5 | 7 | 8 | -1
CC(=O)c1cc2c(C)cc(=O)oc2cc1O | 0 | -1 | 3 | -2 | -1
O=C(/C=C/c1ccc(Cl)cc1)Nc1ccc(N2CCCCC2)cc1 | 0 | -1 | 7 | 11 | -1
COc1ccc(N2C(=O)C(CC(=O)Nc3ccccc3)N(Cc3ccccn3)C2=S)cc1 (configuration not stated) | 0 | 0 | -5 | 5 | 9.1*
Cc1ccc(-n2c(CNc3ccc(F)cc3)nnc2SCC(=O)N2CCCC2)cc1 | 0 | -10 | 6 | 7 | 1

From PubChem BioAssay
